# Data published in PubChem BioAssay (NCATS).
# Inconclusive results are not listed. The source made the active and inactive calls. Calls follow the shape of the dose curve; as a rule, active = well fitted activation curve with a large enough effect in the main read-out, with a control signal flat (not every such curve was filed as active); inconclusive = small, poorly fitted or top-dose-only effect, or effect the other way, or a change in a side signal; inactive = flat fitted curve, though single readings scatter.
# Molecular target: 3',5'-cyclic-AMP phosphodiesterase 4B (Homo sapiens) (UniProt Q07343)
# Experiment: qHTS Assay for Inhibitors of PDE-IV (AID 607); also: % of control where 0% means no effect
# Conditions: HEK293 ACTOne CNG channel cells, membrane potential fluorescence; series mostly up to 22.9 µM; activation (PDE inhibition): at the top concentration
# Source text: NIH Chemical Genomics Center [NCGC]
# NIH Molecular Libraries Screening Centers Network [MLSCN]
# The cyclic nucleotide phosphodiesterases (PDEs) are proteins that catalyze hydrolysis of 3', 5'-cyclic nucleotides, such as cyclic adenosine monophosphate (cAMP) and cyclic guanosine monophosphate (cGMP), to their corresponding 5'-nucleotide monophosphates. These enzymes play an important role in controlling cellular concentrations of cyclic nucleotides and have a central role in a variety of intracellular signaling events. cAMP PDEs are emerging as a promising class of drug targets in asthma and cardiovascular disease therapeutic areas.
# There are no commercially available cell-based screening assays for PDE inhibitors: currently biochemical assays are done using pure substrates (cAMP or cGMP) and purified recombinant PDE enzymes. As with other biochemical screens on intracellular targets, false positives and false negatives may result from issues involving cell membrane permeability, cellular metabolism, and the like.
# Here we report the development of a cell-based screening assay for cAMP phosphodiesterase (PDE) inhibitors. The assay is based on the BD ACTOne# technology (BD Biosciences) which utilizes a modified cyclic nucleotide-gated channel (CNG) to monitor intracellular cAMP changes in live cells. The CNG channel is localized on the plasma membrane, and opens when the intracellular cAMP level increases, resulting in ion flux and cell membrane depolarization. The influx of cations through the CNG channel can be quantified using membrane potential (MP) dyes. We modified the BD ACTOne technology to allow the detection of PDE inhibitors, and performed an inhibitor screen for PDE-IV, which is expressed endogenously in HEK293 cells. We optimized this assay in homogeneous 1536-well plate assay format for high throughput screening.
# NCGC Assay Protocol Summary:
# The medium contained 10% FBS (Invitrogen), 2 mM L-glutamine, and 250 ug/ml G418 (Cellgro) and 1 ug/ml puromycin (Clontech). ACTOneTM parental cells (BD Biosciences) were maintained in the same medium without puromycin.
# The activity of the CNG channel was measured by BD ACTOneTM membrane potential dye kit (BD Biosciences). Forskolin, a positive control for cAMP activation and RO 20-1724, a PDE inhibitor, were both purchased from Sigma and solublized in DMSO.
# Sequence,Parameter,Value,Description
# 1,Reagent,3 uL,1000 cells/well 1536 TC treated Black plate
# 3,Compound,0.5 uL,Kalypsys dispense RO 20-1724 100 uM final [A]
# 4,Reagent,3 uL,BD membrane potential dye
# 6,Compound,23 nL,Final concentration was 0.7nM to 22.9uM
# 8,Detector,EX 535 / EM 590 [B],Envision
# Footnotes: [A] The stock 2 mM RO 20-1724 PDE inhibitor was made in 10 % DMSO. Parental cell line received 10 uM forskolin + 100 uM RO. [B] Envsion settings: Bottom Excitation 535/20 nm top emission 590/20, gain of 150 and 5 flashes per well.
# Keywords: PDE, PDE-IV, cytotoxicity, flourescence, MLSMR, MLSCN, NIH Roadmap, qHTS, NCGC
# Sequence of 3',5'-cyclic-AMP phosphodiesterase 4B (Homo sapiens) (Q07343 whole entry, looked up): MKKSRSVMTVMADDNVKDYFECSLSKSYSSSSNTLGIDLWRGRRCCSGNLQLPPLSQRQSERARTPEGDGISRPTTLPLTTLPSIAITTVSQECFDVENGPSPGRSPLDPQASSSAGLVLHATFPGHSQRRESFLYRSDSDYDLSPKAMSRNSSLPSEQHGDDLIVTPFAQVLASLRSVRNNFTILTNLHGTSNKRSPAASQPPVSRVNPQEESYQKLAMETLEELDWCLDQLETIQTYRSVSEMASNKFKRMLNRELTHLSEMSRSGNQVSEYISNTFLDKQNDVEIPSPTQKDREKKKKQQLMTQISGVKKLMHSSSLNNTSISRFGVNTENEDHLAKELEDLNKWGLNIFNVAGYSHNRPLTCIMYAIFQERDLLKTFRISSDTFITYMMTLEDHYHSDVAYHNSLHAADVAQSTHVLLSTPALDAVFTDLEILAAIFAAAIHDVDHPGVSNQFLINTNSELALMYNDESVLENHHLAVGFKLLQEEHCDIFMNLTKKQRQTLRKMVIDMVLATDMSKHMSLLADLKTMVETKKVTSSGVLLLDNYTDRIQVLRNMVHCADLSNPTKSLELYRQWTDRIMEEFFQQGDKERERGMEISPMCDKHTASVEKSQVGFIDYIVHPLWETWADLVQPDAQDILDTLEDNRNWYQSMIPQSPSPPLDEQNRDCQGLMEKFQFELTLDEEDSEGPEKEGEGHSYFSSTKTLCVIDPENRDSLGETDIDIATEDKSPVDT
SMILES,activation (PDE inhibition),Potency
O=C(c1ccco1)N1CCC2(CCCN(c3ccccn3)C2)CC1,6.95% (inactive),–
O=C(c1cccc(F)c1)N1CCC[C@@]2(CCN(Cc3ccncc3)C2)C1,-2.39% (inactive),–
O=C(c1cnccn1)N1CCC2(CC1)CCN(c1ccccn1)CC2,8.1% (inactive),–
COc1ccc(-c2nc3cnc(N(C)C)nc3n(Cc3ccc(F)cc3)c2=O)cc1,1.92% (inactive),–
CS(=O)(=O)Nc1cccc(-c2nccc(-n3ccnc3)n2)c1,10.7% (inactive),–
CN(C)c1ncc2nc(-c3cc(F)cc(F)c3)c(=O)n(-c3ccccc3)c2n1,29.8% (inactive),–
COc1ccc(C(=O)N2CCC[C@@]3(CCN(Cc4cc(C(F)(F)F)cc(C(F)(F)F)c4)C3)C2)cc1,3.56% (inactive),–
COc1ccc(-n2c(=O)c(-c3cc(F)cc(F)c3)nc3cnc(N4CCOCC4)nc32)cc1,-5.25% (inactive),–
O=C(c1cccc(F)c1)N1CCC2(CC1)CCN(c1ncccn1)CC2,0.172% (inactive),–
FC(F)(F)c1cc(CN2CC[C@@]3(CCCNC3)C2)cc(C(F)(F)F)c1,-3.41% (inactive),–
COc1ccc(-c2nc3cnc(N4CCN(C)CC4)nc3n(C)c2=O)cc1,-8.77% (inactive),–
CC(=O)N1CCC[C@@]2(CCN(C(=O)Nc3cccc(C#N)c3)C2)C1,15.5% (inactive),–
Cc1ccccc1-c1cncnc1NCCN1CCOCC1,4.42% (inactive),–
Cc1ccccc1-c1nccc(-n2ccnc2)n1,12.4% (inactive),–
O=c1cnc2cnc(Oc3ccccc3)nc2n1C[C@H]1CCCO1,-0.0335% (inactive),–
CC(=O)NCCNc1nc(-c2ccccc2CN(C)C)nc2ccccc12,0.8% (inactive),–
COc1ccc(Oc2ncc3nc(-c4cn(C)c5ccccc45)c(=O)n(CCC#N)c3n2)cc1,1.33% (inactive),–
CC(C)CN1CCCC2(CCN(C(=O)c3ccco3)CC2)C1,-7.27% (inactive),–
N#Cc1ccc(CN2CC[C@@]3(CCCN(C(=O)c4ccncc4)C3)C2)cc1,2.74% (inactive),–
CO[C@]1(NC(=O)CSCC#N)C(=O)N2C(C(=O)O)=C(CSc3nnnn3C)CS[C@H]21,–,inactive

SMILES,activation (PDE inhibition),Potency
N#Cc1cccc(-c2ccc3ncnc(NC4CCNCC4)c3c2)c1,6.22% (inactive),–
Cn1c(=O)c(-c2ccccc2)nc2cnc(OCc3ccccc3)nc21,8.27% (inactive),–
CS(=O)(=O)N1CCC2(CCCN(c3cccc(-c4ccccc4)c3)C2)CC1,16.5% (inactive),–
COC(=O)N1CCC2(CCCN(c3cccc(-c4ccccc4)c3)C2)CC1,-9.64% (inactive),–
c1ccc(C(c2ccccc2)N2CC3(CCNCC3)C2)cc1,17.2% (inactive),–
c1nc(NCCN2CCOCC2)c2cc(-c3ccoc3)ccc2n1,16.1% (inactive),–
O=C(c1cc(C(F)(F)F)cc(C(F)(F)F)c1)N1CCC2(CC1)CN(c1ncccn1)C2,-5.73% (inactive),–
CNc1ccnc(-c2ccccc2C)n1,9.14% (inactive),–
COCCn1c(=O)c(-c2cccs2)nc2cnc(N3CCOCC3)nc21,8.14% (inactive),–
O=S(=O)(c1ccccc1)N1CCC2(CCCN(Cc3ccccc3)C2)CC1,15% (inactive),–
O=S(=O)(c1ccccc1)N1CCC2(CC1)CN(Cc1nccs1)C2,-1.01% (inactive),–
CC(=O)N1CCC2(CCCN(c3cccc(-c4ccccc4)c3)C2)CC1,27.7% (inactive),–
O=C(Oc1ccccc1)N1CCC2(CCCN(c3ccccn3)C2)CC1,29% (inactive),–
O=S(=O)(c1ccccc1)N1CCC2(CC1)CN(C(c1ccccc1)c1ccccc1)C2,25.9% (inactive),–
COc1ccccc1-c1nccc(NCc2cccnc2)n1,4.94% (inactive),–
Cc1noc(C)c1-c1cncnc1Nc1ccccc1,8.33% (inactive),–
O=C(c1ccco1)N1CCC2(CCCN(Cc3ccncc3)C2)CC1,2.72% (inactive),–
O=c1c(-c2cc(F)cc(F)c2)nc2cnc(N3CCOCC3)nc2n1-c1ccccc1,9.83% (inactive),–
O=C(O)CNC(=O)[C@@H](CS)Cc1ccccc1,–,inactive
Cn1cccc1C(=O)N1CCC2(CC1)CN(Cc1cc(C(F)(F)F)cc(C(F)(F)F)c1)C2,13.3% (inactive),–
